From the supplement of paper PMC6992640

tested on: HCI01 (cells of a triple-negative basal-like breast cancer xenograft); experiment: cell viability of combination (% of vehicle); higher = less cytotoxic; details: 1 µM; 72 h; partner dose: 10 nM
Protocol: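 PDX cells were treated for 72 h with each drug at 1 µM plus afatinib (10 nM; 1 µM for WHIM30). Luciferase viability is expressed as percent of vehicle.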

SMILES	cell viability of combination
CCCCCCCCCCCCCCCC[N+](C)(C)C.[Br-] [Cetrimonium Bromide (CTAB)] + CN(C)C/C=C/C(=O)Nc1cc2c(Nc3ccc(F)c(Cl)c3)ncnc2cc1O[C@H]1CCOC1 [Afatinib]	50.1
CCCCCCCCCCCC[N+](C)(C)CCOc1ccccc1.[Br-] [Domiphen Bromide] + CN(C)C/C=C/C(=O)Nc1cc2c(Nc3ccc(F)c(Cl)c3)ncnc2cc1O[C@H]1CCOC1 [Afatinib]	51
Cc1cc(C(C#N)c2ccc(Cl)cc2)c(Cl)cc1NC(=O)c1cc(I)cc(I)c1[O-].[Na+] (stereo not given) [Closantel Sodium] + CN(C)C/C=C/C(=O)Nc1cc2c(Nc3ccc(F)c(Cl)c3)ncnc2cc1O[C@H]1CCOC1 [Afatinib]	53.2
Cc1cc(C(C#N)c2ccc(Cl)cc2)c(Cl)cc1NC(=O)c1cc(I)cc(I)c1O (stereo not given) [Closantel] + CN(C)C/C=C/C(=O)Nc1cc2c(Nc3ccc(F)c(Cl)c3)ncnc2cc1O[C@H]1CCOC1 [Afatinib]	50.6
CCCCCCCCCCCCCCCC[n+]1ccccc1.[Cl-] [Cetylpyridinium Chloride] + CN(C)C/C=C/C(=O)Nc1cc2c(Nc3ccc(F)c(Cl)c3)ncnc2cc1O[C@H]1CCOC1 [Afatinib]	52
